From ChEMBL document CHEMBL3988442, “University of Dundee, Small-Polar-MMV Screening Library” (2021)
For some of these results: Entries with a potency or affinity are not part of this list.

Experiments:
Parameters in all cases: scale not given: direction of the effect not stated beside the values
[1] = biological target: Protein translocase subunit SecA (Escherichia coli (strain K12)) (UniProt P10408); assay: Assay to Identify E. coli SecA ATPase Inhibitors; format: functional; conditions: 30 µM
Chain of Protein translocase subunit SecA (Escherichia coli (strain K12)) (P10408 whole entry): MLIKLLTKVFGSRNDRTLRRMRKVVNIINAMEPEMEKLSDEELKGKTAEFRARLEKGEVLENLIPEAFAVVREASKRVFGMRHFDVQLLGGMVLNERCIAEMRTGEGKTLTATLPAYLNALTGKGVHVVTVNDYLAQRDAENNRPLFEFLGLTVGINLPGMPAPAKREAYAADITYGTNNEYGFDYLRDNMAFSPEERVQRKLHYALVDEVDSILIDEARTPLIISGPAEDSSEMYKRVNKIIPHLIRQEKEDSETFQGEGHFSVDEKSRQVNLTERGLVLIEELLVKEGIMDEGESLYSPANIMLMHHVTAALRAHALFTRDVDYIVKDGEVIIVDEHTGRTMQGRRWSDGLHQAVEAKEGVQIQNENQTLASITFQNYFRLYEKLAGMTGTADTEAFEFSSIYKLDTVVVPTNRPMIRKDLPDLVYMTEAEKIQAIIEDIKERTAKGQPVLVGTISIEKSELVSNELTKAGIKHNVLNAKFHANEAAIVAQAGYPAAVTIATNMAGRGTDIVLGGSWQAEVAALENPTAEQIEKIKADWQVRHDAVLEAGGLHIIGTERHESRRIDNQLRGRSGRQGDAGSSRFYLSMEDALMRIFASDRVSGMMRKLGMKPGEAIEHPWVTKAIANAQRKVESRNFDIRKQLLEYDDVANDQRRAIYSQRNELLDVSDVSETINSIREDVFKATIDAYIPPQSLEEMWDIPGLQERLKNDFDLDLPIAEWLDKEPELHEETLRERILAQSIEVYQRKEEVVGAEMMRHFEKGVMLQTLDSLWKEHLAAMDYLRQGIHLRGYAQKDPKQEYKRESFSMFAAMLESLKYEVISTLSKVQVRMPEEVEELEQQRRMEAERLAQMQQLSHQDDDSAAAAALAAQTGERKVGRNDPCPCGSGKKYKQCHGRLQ

[2] = biological target: T1, Ubiquitin-activating enzyme e1, putative (Leishmania donovani (strain BPK282A1)) (UniProt E9BSI1); assay: Leishmania donovani Ubiquitin Activating Enzyme (LdE1); format: functional; conditions: 30 µM
T1 sequence (whole entry): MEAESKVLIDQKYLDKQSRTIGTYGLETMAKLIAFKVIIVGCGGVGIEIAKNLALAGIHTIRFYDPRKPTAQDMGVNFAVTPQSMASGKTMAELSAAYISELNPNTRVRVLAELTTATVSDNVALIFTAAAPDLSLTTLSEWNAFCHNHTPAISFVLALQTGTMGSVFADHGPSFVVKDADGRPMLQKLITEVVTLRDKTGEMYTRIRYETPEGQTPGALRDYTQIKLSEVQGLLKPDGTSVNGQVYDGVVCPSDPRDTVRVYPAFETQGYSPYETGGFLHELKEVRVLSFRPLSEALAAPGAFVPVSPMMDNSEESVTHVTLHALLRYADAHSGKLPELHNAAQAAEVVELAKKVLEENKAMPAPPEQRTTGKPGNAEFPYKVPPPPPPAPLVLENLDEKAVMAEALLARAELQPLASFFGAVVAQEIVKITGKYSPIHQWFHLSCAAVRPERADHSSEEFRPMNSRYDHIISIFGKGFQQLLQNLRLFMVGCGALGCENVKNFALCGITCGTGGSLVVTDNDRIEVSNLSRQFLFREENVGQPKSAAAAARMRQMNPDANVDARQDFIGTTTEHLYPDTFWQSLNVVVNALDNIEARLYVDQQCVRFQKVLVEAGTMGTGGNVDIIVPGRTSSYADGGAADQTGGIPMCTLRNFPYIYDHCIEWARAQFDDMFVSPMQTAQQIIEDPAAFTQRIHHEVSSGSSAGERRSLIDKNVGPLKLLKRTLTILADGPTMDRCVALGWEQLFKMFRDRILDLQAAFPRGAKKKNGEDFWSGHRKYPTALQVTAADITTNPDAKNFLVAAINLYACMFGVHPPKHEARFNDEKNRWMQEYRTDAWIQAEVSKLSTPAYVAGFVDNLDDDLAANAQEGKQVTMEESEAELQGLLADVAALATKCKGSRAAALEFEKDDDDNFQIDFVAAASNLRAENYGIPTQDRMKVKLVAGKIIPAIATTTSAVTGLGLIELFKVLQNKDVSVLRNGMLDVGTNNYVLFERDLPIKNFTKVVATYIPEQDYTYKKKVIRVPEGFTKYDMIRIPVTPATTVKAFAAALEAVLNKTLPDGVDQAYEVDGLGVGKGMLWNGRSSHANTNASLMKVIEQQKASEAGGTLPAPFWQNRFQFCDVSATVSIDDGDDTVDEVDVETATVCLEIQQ

[3] = biological target: AMP-activated protein kinase, AMPK (Homo sapiens) (UniProt P54646+O43741+P54619+Q9UGJ0+Q9Y478+Q13131+Q9UGI9); assay: AMP-dependent Kinase enzyme assay. An in vitro enzyme assay that detects ADP turnover that is directly proportional to AMPK activity. This uses naive AMPK that is activated during the assay with MK-8722; format: functional; conditions: 30 µM
[4] = biological target: Sialic acid-binding Ig-like lectin 9 (Homo sapiens) (UniProt Q9Y336); assay: Hs-Siglec9 ALPHAscreen SOP 20170721; conditions: 10 µM
Chain of Sialic acid-binding Ig-like lectin 9 (Homo sapiens) (Q9Y336 whole entry): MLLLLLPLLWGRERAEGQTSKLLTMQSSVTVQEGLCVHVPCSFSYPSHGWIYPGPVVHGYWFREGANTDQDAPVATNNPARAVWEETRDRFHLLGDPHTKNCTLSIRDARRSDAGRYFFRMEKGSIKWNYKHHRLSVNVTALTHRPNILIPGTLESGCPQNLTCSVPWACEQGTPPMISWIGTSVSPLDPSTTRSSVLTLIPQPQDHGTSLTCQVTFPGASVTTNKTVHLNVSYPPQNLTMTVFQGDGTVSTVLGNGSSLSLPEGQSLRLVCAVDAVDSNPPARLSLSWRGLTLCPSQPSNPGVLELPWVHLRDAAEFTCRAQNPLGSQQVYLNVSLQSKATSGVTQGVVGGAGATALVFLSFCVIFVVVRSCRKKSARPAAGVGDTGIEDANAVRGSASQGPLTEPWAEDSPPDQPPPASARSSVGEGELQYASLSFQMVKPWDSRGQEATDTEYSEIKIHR

Trypanosoma cruzi = assay: Trypanosoma cruzi phosphomannomutase and mannose-1-phosphate guanylyltransferase assay; format: functional; conditions: 10 µM
[5] = biological target: T2, Arginase-2, mitochondrial (Homo sapiens) (UniProt P78540); assay: in vitro enzyme assay to detect the production of urea directly proportional to the activity of Arginase II; format: functional; conditions: 33.3 µM; note: in the data most compounds retested in dose-response had high values
T2 sequence (whole entry): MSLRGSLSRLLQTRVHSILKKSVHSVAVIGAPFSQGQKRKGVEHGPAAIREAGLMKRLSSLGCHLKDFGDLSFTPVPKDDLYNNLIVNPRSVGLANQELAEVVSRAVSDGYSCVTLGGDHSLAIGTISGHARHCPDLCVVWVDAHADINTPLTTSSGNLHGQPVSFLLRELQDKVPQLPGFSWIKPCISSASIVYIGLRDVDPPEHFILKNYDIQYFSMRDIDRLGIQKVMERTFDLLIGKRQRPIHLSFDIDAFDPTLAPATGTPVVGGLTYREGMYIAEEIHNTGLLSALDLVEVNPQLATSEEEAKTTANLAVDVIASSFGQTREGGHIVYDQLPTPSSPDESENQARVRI

[6] = biological target: T3, Proteasome subunit beta (Trypanosoma cruzi) (UniProt O96673); assay: Trypanosoma cruzi proteasome chymotrypsin-like activity (TcProtChymo) assay.; note: in the data most compounds retested in dose-response had high values; format: functional; conditions: 9.37 µM
T3 sequence (whole entry): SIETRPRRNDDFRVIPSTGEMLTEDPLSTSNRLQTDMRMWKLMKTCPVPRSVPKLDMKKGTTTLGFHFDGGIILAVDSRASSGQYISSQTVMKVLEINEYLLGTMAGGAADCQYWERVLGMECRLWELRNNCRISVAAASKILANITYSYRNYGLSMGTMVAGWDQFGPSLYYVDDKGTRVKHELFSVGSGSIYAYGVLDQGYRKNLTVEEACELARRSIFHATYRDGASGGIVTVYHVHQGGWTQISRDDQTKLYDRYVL

Homo sapiens = organism: Homo sapiens; assay: To identify inhibition of the IFN signalling (Jak-Stat) pathway via expression of an eGFP reporter gene under the control of an IFN-stimulated response element (ISRE) containing MxA promoter.; format: functional; conditions: 30 µM
[7] = biological target: T4, Tyrosyl-tRNA synthetase, putative (Trypanosoma cruzi (strain CL Brener)) (UniProt Q4DSP6); assay: Trypanosoma cruzi tyrosyl tRNA synthetase (TcYRS) _High Tyrosine SOP; format: functional; conditions: 30 µM; note: in the data most compounds retested in dose-response had high values
T4 sequence (whole entry): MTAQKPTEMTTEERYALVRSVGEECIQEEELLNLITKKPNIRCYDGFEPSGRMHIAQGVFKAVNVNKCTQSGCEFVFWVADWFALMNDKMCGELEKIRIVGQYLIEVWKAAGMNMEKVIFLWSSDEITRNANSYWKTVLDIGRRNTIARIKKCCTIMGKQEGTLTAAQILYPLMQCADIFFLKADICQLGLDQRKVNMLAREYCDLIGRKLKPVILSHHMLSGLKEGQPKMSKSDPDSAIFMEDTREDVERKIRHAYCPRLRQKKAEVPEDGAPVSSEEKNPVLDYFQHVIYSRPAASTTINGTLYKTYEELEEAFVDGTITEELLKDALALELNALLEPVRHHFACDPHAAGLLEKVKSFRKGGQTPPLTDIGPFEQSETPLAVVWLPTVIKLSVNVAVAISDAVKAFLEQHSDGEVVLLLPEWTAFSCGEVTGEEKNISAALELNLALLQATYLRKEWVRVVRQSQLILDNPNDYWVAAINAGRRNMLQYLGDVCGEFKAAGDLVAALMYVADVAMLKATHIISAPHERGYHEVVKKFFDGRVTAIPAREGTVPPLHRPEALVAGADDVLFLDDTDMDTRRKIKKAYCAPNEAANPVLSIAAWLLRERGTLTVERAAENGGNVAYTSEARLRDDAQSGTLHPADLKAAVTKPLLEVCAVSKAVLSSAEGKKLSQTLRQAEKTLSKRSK

[8] = biological target: T4, Tyrosyl-tRNA synthetase, putative (Trypanosoma cruzi (strain CL Brener)); assay: Trypanosoma cruzi tyrosyl tRNA synthetase (TcYRS) SOP; format: functional; conditions: 30 µM
[9] = biological target: Chromo domain-containing protein 1 (Saccharomyces cerevisiae (strain ATCC 204508 / S288c) (Baker's yeast)) (UniProt P32657); assay: ScCHD-1 Enzyme Inhibition Assay; format: functional; conditions: 30 µM; note: in the data most compounds retested in dose-response had high values
Chain of Chromo domain-containing protein 1 (Saccharomyces cerevisiae (strain ATCC 204508 / S288c) (Baker's yeast)) (P32657 whole entry, the tested form may be a part): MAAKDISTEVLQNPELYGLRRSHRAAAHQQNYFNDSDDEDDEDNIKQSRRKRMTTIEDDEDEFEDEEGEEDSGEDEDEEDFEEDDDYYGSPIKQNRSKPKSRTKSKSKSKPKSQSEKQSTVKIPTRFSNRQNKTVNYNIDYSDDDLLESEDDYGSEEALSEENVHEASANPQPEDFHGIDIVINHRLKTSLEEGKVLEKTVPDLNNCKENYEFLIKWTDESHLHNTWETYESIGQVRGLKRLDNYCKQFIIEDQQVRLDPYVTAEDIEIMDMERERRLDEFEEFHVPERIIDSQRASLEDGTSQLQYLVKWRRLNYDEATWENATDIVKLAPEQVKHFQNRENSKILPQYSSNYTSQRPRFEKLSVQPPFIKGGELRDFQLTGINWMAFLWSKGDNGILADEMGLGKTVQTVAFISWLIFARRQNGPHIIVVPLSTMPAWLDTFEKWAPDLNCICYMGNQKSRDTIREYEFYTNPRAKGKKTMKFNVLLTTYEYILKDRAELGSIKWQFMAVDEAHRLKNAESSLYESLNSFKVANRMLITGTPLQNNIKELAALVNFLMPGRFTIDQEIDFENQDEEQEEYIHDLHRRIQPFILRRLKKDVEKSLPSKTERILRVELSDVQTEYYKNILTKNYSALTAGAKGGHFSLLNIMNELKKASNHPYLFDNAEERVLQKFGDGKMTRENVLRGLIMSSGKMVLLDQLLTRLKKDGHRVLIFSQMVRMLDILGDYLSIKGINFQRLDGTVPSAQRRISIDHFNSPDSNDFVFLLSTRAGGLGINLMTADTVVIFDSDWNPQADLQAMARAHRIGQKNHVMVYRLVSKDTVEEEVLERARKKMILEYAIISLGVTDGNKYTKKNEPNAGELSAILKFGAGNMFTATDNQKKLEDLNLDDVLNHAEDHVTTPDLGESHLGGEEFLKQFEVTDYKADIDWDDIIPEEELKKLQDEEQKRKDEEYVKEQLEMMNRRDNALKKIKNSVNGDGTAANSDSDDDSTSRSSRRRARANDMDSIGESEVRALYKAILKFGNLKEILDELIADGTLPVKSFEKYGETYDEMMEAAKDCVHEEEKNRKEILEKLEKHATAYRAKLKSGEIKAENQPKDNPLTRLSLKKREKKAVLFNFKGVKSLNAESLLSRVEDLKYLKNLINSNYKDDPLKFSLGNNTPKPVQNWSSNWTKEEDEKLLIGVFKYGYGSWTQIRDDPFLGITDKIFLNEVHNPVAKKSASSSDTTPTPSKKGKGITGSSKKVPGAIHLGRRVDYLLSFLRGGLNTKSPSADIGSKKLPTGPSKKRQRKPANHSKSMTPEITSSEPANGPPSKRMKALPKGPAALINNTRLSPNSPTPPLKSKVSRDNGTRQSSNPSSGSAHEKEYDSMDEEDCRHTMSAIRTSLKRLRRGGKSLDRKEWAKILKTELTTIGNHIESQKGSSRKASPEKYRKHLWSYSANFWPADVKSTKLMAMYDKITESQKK

Row | SMILES | Percent Effect [1] [%] | Percent Effect [2] [%] | Percent Effect [3] [%] | Percent Effect [4] [%] | Percent Effect (Trypanosoma cruzi) [%] | Percent Effect [5] [%] | Percent Effect [6] [%] | Percent Effect (Homo sapiens) [%] | Percent Effect [7] [%] | Percent Effect [8] [%] | Percent Effect [9] [%]
1 | N#Cc1ccc(F)c(CN2CCCC2Cn2cccn2)c1 (stereo unspecified) | -4.03 | -8.11 | -4.51 | 13.8 | 1.39 | -0.554 | -0.359 | 4.22 | 4.95 | 1.22 | 4.66
2 | O=C(NCc1ccco1)[C@H]1C[C@H]2OCC[C@H]2N(S(=O)(=O)C2CC2)C1 | -3.9 | 8 | -0.23 | 14.7 | -2.7 | -26.7 | 8.38 | -14 | -1.04 | 15 | -8.9
3 | O=C(c1ccc(Cl)o1)N1CCCN(Cc2cscn2)CC1 | -5.01 | 15.6 | -7.43 | -4.3 | 4.02 | -2.74 | 16.1 | 0.576 | 6.67 | 14.1 | -17.3
4 | Cc1nc(C)c(CC(=O)N2C[C@H]3CC[C@@H]2CN(C(=O)N(C)C)C3)c(=O)[nH]1 | -12.8 | 0 | -2.11 | -2.97 | -5.18 | -1.74 | -2.49 | 26.8 | -1.07 | -1.24 | -2.75
5 | CCC1CN(C(=O)Nc2cnc3c(cnn3C(C)C)c2)CCO1 (stereo unspecified) | 0.162 | 13.5 | -1.29 | 10.7 | -5.48 | 0.554 | 17.6 | 22.8 | 6.93 | 18.3 | -2.08
6 | CCc1c(C(=O)NC2CCS(=O)(=O)C2)cnn1-c1ccc(F)cc1 (stereo unspecified) | -2.17 | 15.2 | -2.59 | -6.54 | 8.21 | 1.9 | 7.29 | -14.4 | 7.39 | 21.5 | -5.38
7 | O=C(CN1CCCCC1Cn1cncn1)NCCc1ccc(F)cc1 (stereo unspecified) | -0.868 | 15.2 | -4.02 | -10.5 | -6.89 | -2.28 | 8.27 | 37.4 | 8.37 | 11.4 | -9.46
8 | CCCNC(=O)CCNC(=O)Cc1nc(-c2ccco2)oc1C | -3.29 | 2.67 | -1.47 | 12.8 | -5.16 | 4.69 | 13.2 | 8.33 | 3.83 | 8.64 | -3.56
9 | Cc1nc([C@@H]2C[C@@H]3CCN(C(=O)c4occc4C)C[C@H]3O2)no1 | -6.42 | 0 | 6.51 | 3.94 | -1.74 | -52.1 | 4.1 | 7.9 | -1.04 | -5 | -4.87
10 | COCCC(=O)N1CCC2(COCc3cnc(-c4ccccc4)nc32)C1 (stereo unspecified) | -1.59 | 2.67 | 15.5 | -0.802 | -7.48 | 2.56 | 1.15 | 6.76 | -1.06 | 3.85 | -0.943
11 | CC1CN(CC(=O)Nc2nncs2)CCN1Cc1nccn1C (stereo unspecified) | -6.24 | 8.11 | -5.38 | -3.66 | -2.69 | 0.924 | 4.67 | 12 | 4.95 | 6.1 | 8.11
